# Reference: ChEMBL document CHEMBL3988442, “University of Dundee, Small-Polar-MMV Screening Library” (2021)
# Among all 53,000 compounds or so, about 900 (1.7%) showed an effect of 50% or more. What follows is part of a selection rich in strong results, with near analogues and random picks from the rest.
# Test system: Mycobacterium tuberculosis
# Assay: Cornell - Phenotypic assay to identify agents that inhibit growth of Mycobacterium tuberculosis
# Assay type: functional
# Parameters: scale not given: direction of the effect not stated beside the values
# Details: 10 mM as filed; unlikely as a test dose
row,SMILES,Percent Effect [%]
1,CCCC(=O)N(CCCN1CCOCC1)c1nc2c(Cl)cccc2s1.Cl,9.811
2,COCCn1ccc(=O)c(OCC(=O)Nc2ccc(OC)cc2)c1C,53.75
3,Fc1ccccc1-c1nccnc1C1CCCNC1 (stereo not drawn),6.685
4,CC(C)c1nc(O)c2nnn(C[C@@H]3CCCN(Cc4ccsc4)C3)c2n1,7.526
5,CC(=O)N1CCC(c2noc(C3CCC(=O)N3)n2)CC1 (stereo not drawn),5.586
6,O=C(CC1CC1)N1CCC2(CC1)CN(Cc1cccnc1)C(=O)CO2.O=C(O)C(F)(F)F,2.615
7,CC(C)N(C)S(=O)(=O)N(Cc1cccs1)Cc1cccs1,53.57
8,CCOCCN1CCN(CCc2ccc3c(c2)CCO3)CC1,-8.246
9,Cc1cnc(CN(C)C2CCN(Cc3sc(C)nc3C)C2)o1 (stereo not drawn),-24.44
10,COC(=O)c1ccc2c(-c3ccnc(NCCO)n3)c[nH]c2c1,-4.775
11,COc1ccc(CNC(Cc2ccsc2)c2ccc(C)cn2)cc1OC.Cl (stereo not drawn),26.36
12,CN(C)C(=O)N1CC2(CCNCC2)c2cc(Cl)ccc21.Cl,-44.55
13,Cc1cc(C(N)=O)ccc1NC(=O)N1CCN(c2cccs2)CC1,67.2
14,COc1ccc(C2(NCc3c(C)nc4c(C)cccn34)CCCC2)cc1.O=C(O)CC(O)(CC(=O)O)C(=O)O,60.04
15,CN(C)C(=O)CN1CCN(c2cc(N3CCCC3CO)ncn2)CC1 (stereo not drawn),1.672
16,c1ccc(OCc2nc(CNCCn3cccn3)cs2)cc1,-6.946
17,Cc1noc([C@H]2C[C@H]3OCC[C@H]3N(Cc3ccc(F)cc3)C2)n1.O=C(O)C(F)(F)F,52.79
18,CC(C)n1nc(CN2CCCC2)c2c1CN(CC1CC1)CC2.O=C(O)C(F)(F)F.O=C(O)C(F)(F)F,3.423
19,Cc1ccc(CN2CCN(c3ncccc3C(N)=O)CC2CCO)cc1 (stereo not drawn),16.45
20,O=S(=O)(c1cccnc1)N1CCN(Cc2nc(-c3ccco3)cs2)CC1,31.36
21,COc1ccccc1C1(CNc2nnc(C)c(C)c2C#N)CCCC1,86.76
22,Cc1cccc(OC2CCN(C(=O)c3ccc4c(c3)OCO4)CC2)n1,37.52
23,O=C(Nc1ccc2c(c1)OCO2)N1CCN(CCn2ccnc2)CC1,-27.6
24,Cn1cc(CN2CCCCC2c2ccc(-c3cccc(Cl)c3)nc2)cn1 (stereo not drawn),30.06

row,SMILES,Percent Effect [%]
1,COc1ccc2c3c1CN(C(=O)N(C)C)CC3=CC(C)(C)CO2,89.58
2,CCN(CC)C(=O)CN1CCC2(C=Cc3cc(Cl)c(C)cc3O2)CC1,52.2
3,COC[C@@]12CCO[C@@H]1CCN(C(=O)Cc1ccccc1C)C2,7.914
4,O=C(N1CCCC1)N1C[C@@H](OCc2cccnc2)[C@H]2OCCC[C@H]21.O=C(O)C(F)(F)F,12.95
5,CS(=O)(=O)N1CCN(C(=O)c2cc(-c3ccco3)cs2)CC1,10.89
6,CNc1nc(C(=O)NCc2cccnc2N(C)C)cs1,28.41
7,CN(C)c1nccnc1C1CCN(c2cnccn2)CC1,17.38
8,OC1(CN2CCC(Cc3ncccn3)CC2)CCOCC1,-20.94
9,O=C(Nc1cccs1)N1CC(c2nc(C3CC3)no2)C1,107.8
10,O=C(NC1CCN(Cc2cccc3c2OCCO3)CC1)c1cccs1,-12.52
11,Cc1ccc(CCCC(=O)N(C)CCN2CCOCC2)cc1,-37.37
12,CCN(CC)C(=O)CCc1c(C)nc2cc(O)nn2c1C,7.759
13,O=C(c1cc(-c2ccn(CC3CC3)n2)n2ccccc12)N1CCCO1,45.3
14,COc1ccc(OC(F)F)c(NCC(=O)NCC(=O)N2CCCC2)c1,14.52
15,O=C(NC1CCCN(c2ccccn2)C1)C1(c2ccccc2F)CC1 (stereo not drawn),-27.34
16,O=C(c1cnc(-c2cccnc2)nc1)N1CCSCC1,-5.308
17,CCc1cn[nH]c1C1CCN(c2cc(C)c3ccc(OC)cc3n2)CC1,2.528
18,COc1ccccc1N1CCC(CNCc2cccc(O)c2)C1 (stereo not drawn),38.06
19,CN(C)c1ccc(C2CCN(c3cnccn3)CC2)nc1,63.52
20,O=S(=O)(N1CCCCCC1)N1CCN(Cc2ccc(F)cc2Br)CC1,10.21
21,CCN(CC)c1ccc(NS(=O)(=O)c2cnn(C)c2)cn1,9.807
22,CCc1ccc(CN2CCN(c3ncc(Cl)cn3)CC2)nc1,55.1
23,NC(=O)CN1CCCCC1c1nc(N)ncc1-c1cccc(F)c1 (stereo not drawn),-18.13
24,CCNC(=O)N1CCC(=Cc2ccccc2)CC1,31.8

row,SMILES,Percent Effect [%]
1,Cc1ncc(S(=O)(=O)Nc2ccnn2C(C)C)[nH]1,85.6
2,COc1cc2nc(NCc3cc(C)on3)nc(N)c2cc1OC,-7.413
3,COc1cc(C(=O)NS(=O)(=O)c2cc(Cl)sc2Cl)ccc1OC(F)F,83.5
4,CCS(=O)(=O)N1CCc2ccc(NC(=O)NCCc3ccccc3)cc21,30.28
5,COCc1nn(Cc2ccc(Br)s2)c(=O)o1,6.613
6,Cc1nc(C)c(C(C)NCc2c(C)nn(CC(C)C)c2N(C)C)s1 (stereo not drawn),102.6
7,CN1CCCC(c2nccnc2-c2cccc(C(F)(F)F)c2)C1 (stereo not drawn),32.41
8,Cc1nc(C)n(CC2CCCN(c3ncnc4sccc34)C2)n1 (stereo not drawn),-6.342
9,COC(=O)c1sccc1S(=O)(=O)N1CCC(Oc2cccnn2)CC1,10.5
10,COc1ccc(NC(=O)Cn2nc(C)c(C)cc2=O)cc1,-2.402
11,O=C(C1CCCC1)N1CCCC1c1nnc2n1CCCCC2 (stereo not drawn),-1.073
12,CCn1nc(C)c2nc(C)nc(NCCc3ccccc3)c21,18.42
13,Cn1cccc1CN(C(=O)CC(CC(=O)O)c1cccs1)C1CC1 (stereo not drawn),104.7
14,CS(=O)(=O)N1CCCC12CCCN(S(=O)(=O)c1ccc(F)cc1)C2 (stereo not drawn),-19.89
15,Cn1ccc(-c2cc(C(=O)N3CCC(O)CC3)c3ccccn23)n1,-33.58
16,CS(=O)(=O)N1CCCC12CCCN(S(=O)(=O)c1cc(F)cc(F)c1)C2 (stereo not drawn),2.906
17,Cc1cc(N(C)C)nc(C2(C)CCCNC2)n1 (stereo not drawn),-30.33
18,O=C(CN1CCOCC1)Nc1ccc(C(F)(F)F)cc1Cl,-3.484
19,COc1ccc(NC(=O)N2CCC(c3nnc[nH]3)CC2)cc1C,16.56
20,CCN(CC)CCNS(=O)(=O)c1cccc(CSC)c1,5.575
21,CC(C)(O)C1CCCN(C(=O)Nc2nc(-c3ccccc3)ns2)C1 (stereo not drawn),24.52
22,Cc1cc(-n2cncn2)n2ncnc2n1,64.26
23,COc1cccc(-c2noc3c2CN(c2ncnc4c2CCC4)CC3)c1,35.28
24,c1ccc(-c2nnc(CN3C[C@@H]4CC[C@H](C3)N(CC3CCC3)C4)o2)cc1,34.96

row,SMILES,Percent Effect [%]
1,COCCC1(CNC(=O)Nc2ccc(-n3cccn3)cc2)CCC1,21.41
2,Cn1ccc(NC(=O)CN2CCC(Oc3cnccn3)CC2)n1,-4.083
3,Cn1cc(CNC(=O)Nc2ccc(S(=O)(=O)C(F)F)cc2)cn1,33.37
4,Cc1csc(C(Cc2ccsc2)NC(=O)CN(C)Cc2ccccn2)n1.Cl (stereo not drawn),68.23
5,CS(=O)(=O)N1CCOCC12CCN(Cc1ccc(F)cc1)CC2.O=C(O)C(F)(F)F,10.73
6,Cc1csc(N2CCN(Cc3cccnc3)CC2C)n1 (stereo not drawn),17.54
7,Cc1nc(O)cc(C2(C)CCCNC2)n1.Cl (stereo not drawn),37.37
8,O=C(NC[C@]1(O)CCN(Cc2ccccc2F)C[C@H]1O)c1c[nH]cn1,-15.39
9,Cc1noc(-c2ccc(-n3ncc(C(=O)O)c3C)nc2)n1,11.73
10,Cc1cc(-c2cnc(N3CCOCC3)nc2-c2cccnc2C)on1,6.202
11,CCSc1nc2ccccc2c(=O)n1OCC(=O)OC,74.42
12,CCOC(=O)Cn1ccc(NC(=O)Cc2ccccc2F)n1,99.82
13,Cc1nn(C)c(N2CCOCC2)c1CNC1CCCCNC1=O (stereo not drawn),-11.46
14,O=C(c1cc(C2CCCC2)no1)N1CC(O)C1,18.4
15,CCCNC(=O)NC(=O)CNC(C)(C)c1ccc2c(c1)OCCO2,101.9
16,Cc1noc(C)c1C(=O)N[C@@H]1CCC[C@@H](Oc2ccccc2)[C@@H]1O,50.47
17,COc1cccc2ncn(C(C)Cn3cccn3)c(=O)c12 (stereo not drawn),-18.84
18,Cc1cccc(S(=O)(=O)N2C[C@@H]3C[C@@H](c4nnc(C)[nH]4)O[C@@H]3C2)c1,-10.6
19,COCCn1c(CN2CCCO2)cnc1S(=O)(=O)CC1CCCCC1,19.4
20,COC(=O)c1ccccc1S(=O)(=O)NC(=O)c1cccc2c1OCCO2,-3.436
21,Cc1n[nH]c(C)c1S(=O)(=O)N1CCC(Oc2cnccn2)CC1,6.999
